Source: ChEMBL document CHEMBL4513216, “Probing the Open Global Health Chemical Diversity Library for Multistage-Active Starting Points for Next-Generation Antimalarials” (ACS Infect Dis, 2020)
In all, about 65,000 compounds went through this assay and about 2,100 (3.2%) showed an effect of 50% or more. The median lay at about -52%. The list comes from a sample in which strong results are over-represented; it also holds similar structures and randomly drawn compounds.

Each molecule was assayed on Plasmodium falciparum (assay: Screen against P. falciparum Asexual Blood Stage (ABS), at 5uM). Conditions: tested at 5 uM.
Format: functional, Dd2

Point of comparison: Cc1ccc(CN(CCN(C)C)Cc2c(C)nc3sccn23)o1, INHIBITION 84.6%. Against it:
- CNC(=O)CCN(C)CC1(c2ccc(Br)cc2)CC1 — higher, 87.3%
- Cc1sc2c(C3CCCN(C)C3)nc(C)n2c1C (stereo unspecified) — lower, 42.7%
- CN1CCCC(c2cccc(-c3cccc(F)c3)n2)C1 (stereo unspecified) — lower, 74%
- CN1CCCC(c2cccc(-c3cccc(C(F)(F)F)c3)n2)C1 (stereo unspecified) — lower, 73.7%
- CN1CCC(c2cncc(N(C)C)n2)CC1 — lower, -19%
- CN1CCCC(c2cncc(-c3cccc(C(F)(F)F)c3)n2)C1 (stereo unspecified) — lower, 77.3%
- CC(=O)N1CCCC(c2ccc(N3CCN(C)CC3)cn2)C1 (stereo unspecified) — lower, -0.837%
- CNC(=O)c1ccc2c(c1)C1(CCN(CC(C)C)CC1)C(=O)N2 — lower, -15.5%
- Cc1nccc([C@H]2C[C@@H]3CCN(Cc4ccco4)C[C@H]3O2)n1 — lower, -9.96%
- Cc1ccc(CC(=O)N2CCN(C3CCOC3=O)CC2)cc1 (stereo unspecified) — lower, -27.2%
- CC(C)N1CCN(C)C2(CCN(C(=O)c3ccnnc3)CC2)C1=O — lower, -37.3%
- CN1CCN2C(=O)N(C3CCOCC3)C[C@H]2C1 — lower, -99.7%
- c1cncc(COCC2CC[C@H]3[C@H]2OCCN3Cc2ccoc2)c1 (stereo partly specified) — lower, -12.2%
- CCC[C@H]1CN(S(=O)(=O)c2c(C)noc2C)C[C@@H]1N — lower, 82.5%
- CCC[C@H]1CN(S(=O)(=O)c2ccc(CC)s2)C[C@@H]1N — lower, 75.8%
- Cc1noc(C)c1CN1C[C@H]2CNC[C@H]2C1 — lower, 9.33%
- Cc1nc(CC(=O)N(CCN2CCOCC2)Cc2ccco2)c(C)s1 — lower, -135%
- Cc1ccc(CN(CCN(C)C)C(=O)Cc2cn3ccccc3n2)o1 — lower, -67.1%
- CN(C)CCN(Cc1ccco1)C(=O)Cc1cn2ccsc2n1 — lower, -5.56%
- Cc1nc2sccn2c1CN(CCCN(C)C)Cc1ccco1 — higher, 86.2%
- CNC(=O)CN1CCO[C@H]2CN(C(=O)c3ccncc3F)C[C@H]21 — lower, -74.6%
- CCCn1cc(C(=O)NC(C(=O)O)c2ccccc2C(F)(F)F)c(C)n1 (stereo unspecified) — lower, -51.5%
- CS(=O)(=O)N1CCN(CC2CC2)c2ncccc2C1 — lower, -25.9%
- OC[C@H]1CN2CCN(c3ccccn3)C[C@@H]2[C@@H]1c1ccccc1 — lower, -11.3%
- COc1ccc(CN2CCCC2)cc1Oc1ccc2c(c1)CC(CN)O2 (stereo unspecified) — higher, 88.2%
- NCC1Cc2cc(Oc3cc(F)c(CN4CCCC4)c(F)c3)ccc2O1 (stereo unspecified) — lower, 77.8%
- COc1ncccc1CN1C[C@@H]2COC[C@]2(COCC2CC2)C1 — lower, 33.8%
- Cc1cccc(CN2C[C@@H]3COC[C@]3(COc3cccnc3)C2)n1 — lower, -77.5%
- Cc1noc(C)c1CN1CCOCC12CCN(c1nccs1)CC2 — lower, -91.6%
- O=C(c1scc2c1OCCO2)N1CCOC(CCc2ccccc2)C1 (stereo unspecified) — higher, 88.7%
- O=C(Cc1ccccc1)N1C[C@@H]2OCCN(CC3CCCO3)[C@@H]2C1 (stereo partly specified) — lower, -34.5%
- O=C(CCc1ccccc1)N1C[C@H]2CCN[C@H]2C1 — lower, -6.16%
- Cc1ccccc1C1(C(=O)NCCN2CCCC(C)C2)CCOCC1 (stereo unspecified) — higher, 88.1%
- Cc1ccccc1C1(C(=O)NCCN2CCC(C)CC2)CCOCC1 — higher, 85.3%
- O=C(NCCc1ccccn1)[C@@]12CCO[C@@H]1CCN(CC1CC1)C2 — lower, 30.8%
- O=C(NCCc1ccccn1)[C@@]12CCO[C@@H]1CCN(C1CCC1)C2 — lower, 44.6%
- CN1CC[C@H]2OCC[C@@]2(C(=O)NCCc2ccccn2)C1 — lower, 12.7%
- O=S1(=O)CCC(n2cc(C3=CCN(CCN4CCCCC4)CC3)cn2)C1 (stereo unspecified) — lower, 12.6%
- O=C(N[C@H]1CN[C@H]2CCCO[C@H]21)c1ccno1 — lower, -87.2%
- c1cc(COC[C@@H]2CCC[C@@]23CNCCO3)ccn1 — lower, 7.1%
- COc1cc(CNCC(O)c2ccccc2F)cc2c1OCO2 (stereo unspecified) — lower, 78%
- COc1cc(CNCC(O)c2ccc(F)cc2F)cc2c1OCO2 (stereo unspecified) — higher, 85.5%
- CC[C@H](N)Cn1nc(-c2cccs2)oc1=O — lower, -186%
- CCc1nnc(C(C)N2CCCN(C(=O)Oc3ccccc3)CC2)o1 (stereo unspecified) — lower, -87.2%
- CCC(CN1CCN(C)CC1)NC(=O)C1(c2cccc(F)c2)CC1 (stereo unspecified) — lower, 77.1%
- CC(C)CN1CCC2(CC1)C(=O)Nc1ccc(C(=O)NC(C)C)cc12 — lower, -39.5%
- CC(C)NC(=O)c1ccc2c(c1)C1(CCN(C)CC1)C(=O)N2 — lower, -37.9%
- O=C(Nc1cccc(F)c1)N1CCC(CO)(Nc2ccccc2)CC1 — lower, -35.15%
- CCC(CN1CCCC1)NC(=O)C1(c2cccc(F)c2)CC1 (stereo unspecified) — higher, 84.7%
- CC(C)n1cc(C(=O)NC2CN3CCC2CC3)c2ccccc21 (stereo unspecified) — lower, -24.9%
- CC(C)(C)n1cc(C(=O)NCCN2CCOCC2)c2cccnc21 — lower, -89.4%
- Cc1[nH]c2ccccc2c1-c1ccnc(NCCN2CCOCC2)n1 — lower, 82.5%
- Cn1cc(C2NC3(CCCC3)C(=O)N2CC2CC2)c(=O)n(C)c1=O (stereo unspecified) — lower, -43.9%
- Cc1ccc(N2CC[C@@H]3CN(Cc4cc[nH]n4)C[C@@H]3C2)nn1 — lower, -19.6%
- Cc1cc(CN2C[C@@H]3CN(C(=O)c4ccco4)CCO[C@@H]3C2)no1 — lower, -45%
- NCC1(c2cccc(C(F)(F)F)c2)CCOCC1 — lower, 69.9%
- NCC1(c2cccc(F)c2)CCOCC1 — lower, 2.49%
- NCC1(c2cccc(C(F)(F)F)c2)CC1 — lower, -97.7%
- NCC1(c2cccc(Br)c2)CCOCC1 — lower, 79.5%
- Cc1nn(-c2ccc(C(=O)O)cc2)c2c1C(c1ccsc1)SCC(=O)N2 (stereo unspecified) — lower, -82.6%
- COCCN1CCN(Cc2ccco2)Cc2ccc(C)nc21 — lower, -85%
- COCCN1CCO[C@@H]2CN(S(=O)(=O)c3cccnc3)C[C@@H]2C1 — lower, -76.3%
- Cc1cc(CN2C[C@@H]3COC[C@@H](C(=O)N4CCCCO4)[C@@H]3C2)no1 — lower, -31.1%
- COc1ccc(CN2C[C@H]3CCC[C@@H](CN(C)C4CC4)[C@H]3C2)cn1 — lower, 78.2%
- O=C(C[C@@H]1COC[C@H]2CN(Cc3cccnc3)C[C@@H]12)N1CCCC1 — lower, -133%
- Cn1cc(CN2C[C@H]3CCC[C@@H](CNc4ncccn4)[C@H]3C2)cn1 — lower, -87.3%
- COc1ccc(CN2C[C@H]3CCC[C@@H](CN(C)C)[C@H]3C2)cn1 — lower, 50%
- COCCN(C)C[C@@H]1CCC[C@@H]2CN(Cc3ccc(OC)nc3)C[C@@H]21 — lower, 79.6%
- CN(C[C@@H]1CCC[C@@H]2CN(Cc3cccnc3)C[C@@H]21)C1CC1 — lower, 56.5%
- COC1CCC[C@@H]2CN(Cc3csc(C)n3)C[C@H]12 (stereo partly specified) — lower, 24.8%
- c1cnc(NC[C@@H]2CCC[C@@H]3CN(Cc4cccnc4)C[C@@H]32)nc1 — lower, 42.2%
- Cc1cccc(CN2C(=O)CC[C@H]3[C@@H]2CCN3CC(=O)N(C)C)n1 — lower, -71%
- CCCN1C(=O)C2(CCCCC2)NC1c1cn(C)c(=O)n(C)c1=O (stereo unspecified) — lower, -5.44%
- CCCN1C[C@@H]2CC[C@H]1CN(C(=O)Cc1c(C)[nH]c(CC)nc1=O)C2 — lower, -19.6%
- COCc1cncc2c1CCN(Cc1ccccn1)C2 — lower, -65.2%
- CC(Cc1c(F)cccc1F)NC(=O)CN(CC(N)=O)C(C)C (stereo unspecified) — lower, -23.8%
- COc1ccc(C(NCc2cccc(O)c2)C2CC2)cc1 (stereo unspecified) — lower, 83.6%
- COc1ccc(CC(C)Nc2cccc(F)c2)cc1 (stereo unspecified) — lower, -65.5%
- O=C(Cc1ccc(O)c(Cl)c1)N1CCN(CC2CC2)[C@@H]2CS(=O)(=O)C[C@@H]21 — lower, -53.2%
- COCCN1CCC2(COCc3cnc(N4CCOCC4)nc32)C1 (stereo unspecified) — lower, -18.1%
- COCC(=O)NC[C@H]1C[C@@H]2CCN1C[C@@H]2CN1CCc2ccccc2C1 — lower, -27.5%
- CN1CCCC(CNS(=O)(=O)N2CCc3ccccc3C2)C1 (stereo unspecified) — lower, 77.4%
- CN1CCN(S(=O)(=O)C2CC2)Cc2cccnc21 — lower, -77.8%
- CCOCCC(=O)N1C[C@@H]2CC[C@H]1CN(Cc1ccncc1)C2 — lower, -31.8%
- Clc1ccccc1C1(c2ccnc(CC3CC3)n2)CCNCC1 — higher, 87.8%
- Clc1ccccc1C1(c2ccnc(C3CCCC3)n2)CCNCC1 — lower, 83%
- Clc1ccccc1C1(c2ccnc(C3CC3)n2)CCNCC1 — lower, 73.5%
- O[C@]12CCNC[C@H]1CN(c1ncccc1Cl)CC2 — lower, -135%
- Cc1nc(CN2CCC3(C2)CN(C(=O)c2conc2C)C3)cs1 — lower, -65.1%
- Fc1cccnc1O[C@@H]1CC[C@H]2[C@H]1OCCN2Cc1nccs1 — lower, -91.9%
- CC(C)(C)n1ncc2c1NC(=O)CSC2c1ccc2c(c1)OCCO2 (stereo unspecified) — lower, -24.5%
- O=C(COc1cccc(F)c1)N1C[C@@H](O)[C@H](N2CCCC2)C1 — lower, -133%
- OCc1csc(N2CCCC(COc3cccc(F)c3)C2)n1 (stereo unspecified) — lower, 81.2%
- CCCOc1ccc(C2SCC(=O)Nc3c2c(=O)[nH]n3C(C)C)cc1 (stereo unspecified) — lower, -95%
- CC(=O)C1(c2ccccc2)CCN(C(=O)c2ccn3nnnc3c2)CC1 — lower, -138%
- CNC(C)Cc1ccccc1Sc1ccc(O)cc1 (stereo unspecified) — higher, 88.2%
- CNS(=O)(=O)CC(=O)NC(C)Cc1ccccc1Br (stereo unspecified) — lower, -184%
- CC[C@H](C)[C@@H](CO)NC(C)Cc1ccccc1F (stereo partly specified) — lower, 49.7%
- CC(N)Cc1ccccc1Sc1ccc(O)cc1 (stereo unspecified) — lower, 72.4%
- CC(N)Cc1ccccc1Sc1ccccc1 (stereo unspecified) — lower, 78.3%
